In PubChem BioAssay (NCI):
The panel holds about 83,000 compounds, 20% with a hit somewhere; the sample as a whole holds those more often.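 Cells were grown in 96-well plates and exposed to the test compound at a single concentration for 48 hours; results are reported as percent growth, with values below 10 considered active.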 Calls of active or inactive are those of the source.

How the values were obtained:
Assay in all cases: NCI-60 one-dose screen, 48 h (100 = growth as untreated, 0 = no growth, -100 = all killed)
SR leukemia = conditions: 10 µM unless noted
RPMI-8226 leukemia = conditions: 10 µM unless noted
OVCAR-8 ovarian = conditions: 10 µM unless noted
OVCAR-5 ovarian = conditions: 10 µM unless noted
OVCAR-4 ovarian = conditions: 10 µM unless noted
SK-OV-3 ovarian = conditions: 10 µM unless noted
IGROV1 ovarian = conditions: 10 µM unless noted
OVCAR-3 ovarian = conditions: 10 µM unless noted
HS 578T breast = conditions: 10 µM
NCI/ADR-RES ovarian = conditions: 10 µM unless noted
T-47D breast = conditions: 10 µM unless noted
BT-549 breast = conditions: 10 µM unless noted
MDA-MB-435 melanoma = conditions: 10 µM unless noted
SW-620 colon = conditions: 10 µM unless noted
MCF7 breast = conditions: 10 µM unless noted
HCT-116 colon = conditions: 10 µM unless noted
HCC-2998 colon = conditions: 10 µM unless noted
KM12 colon = conditions: 10 µM unless noted

Measured: growth

COc1cc(-c2n/c(=C\c3c(O)[nH]c4cc(Cl)ccc34)cc3c2=Nc2ccccc2-3)cc(OC)c1OC
inactive: SR leukemia 36.8% | RPMI-8226 leukemia 84.6% | OVCAR-8 ovarian 59.3% | OVCAR-5 ovarian 102% | SK-OV-3 ovarian 59.4% | IGROV1 ovarian 25.2% | OVCAR-3 ovarian 58.1% | HS 578T breast 50% | NCI/ADR-RES ovarian 84.1% | T-47D breast 67.2% | BT-549 breast 45.2% | MDA-MB-435 melanoma 66.2% | SW-620 colon 41.5% | MCF7 breast 55.7% | HCT-116 colon 52.9% | HCC-2998 colon 93.1% | KM12 colon 51.8%
active: OVCAR-4 ovarian -1.32%

COc1ccc2nc(C)cc(Nc3ccccc3O)c2c1
active: SR leukemia -32.8% | OVCAR-4 ovarian -76.1% | SK-OV-3 ovarian -41.5% | OVCAR-3 ovarian -35.5% | HS 578T breast -3.7%
inactive: RPMI-8226 leukemia 25% | OVCAR-8 ovarian 32.6% | OVCAR-5 ovarian 108% | IGROV1 ovarian 44.9% | NCI/ADR-RES ovarian 46.9% | T-47D breast 44% | BT-549 breast 35% | MDA-MB-435 melanoma 64.4% | SW-620 colon 82% | MCF7 breast 67.7% | HCT-116 colon 29.9% | HCC-2998 colon 112% | KM12 colon 86.9%

O=C(OCc1ccc2c(Cl)cc(Cl)c(O)c2n1)c1cc2ccccc2[nH]1
inactive: SK-OV-3 ovarian 67.5%
active: SR leukemia 0.939% | RPMI-8226 leukemia -37.4% | OVCAR-8 ovarian -24.9% | OVCAR-5 ovarian -55.2% | OVCAR-4 ovarian -70.4% | IGROV1 ovarian -89.5% | OVCAR-3 ovarian -92.1% | HS 578T breast -14.4% | NCI/ADR-RES ovarian -35.3% | T-47D breast -57.2% | BT-549 breast -76.3% | MDA-MB-435 melanoma -89.4% | SW-620 colon -66.2% | MCF7 breast -35.7% | HCT-116 colon -73.3% | HCC-2998 colon -73.1% | KM12 colon -63.9%

Nc1nonc1-c1nc2ccccc2n1Cc1ccc(F)cc1
active: MDA-MB-435 melanoma -39.6%
inactive: SR leukemia 22.3% | RPMI-8226 leukemia 64.4% | OVCAR-8 ovarian 76.7% | OVCAR-5 ovarian 80.4% | OVCAR-4 ovarian 66.9% | SK-OV-3 ovarian 54.4% | IGROV1 ovarian 48.7% | OVCAR-3 ovarian 48.5% | HS 578T breast 53.6% | NCI/ADR-RES ovarian 36.8% | T-47D breast 61.3% | BT-549 breast 58% | SW-620 colon 24.7% | MCF7 breast 28.4% | HCT-116 colon 30.4% | HCC-2998 colon 58.8% | KM12 colon 30.5%

CCOC(CN1CCN(CC(C)C(=O)c2ccccc2)CC1)c1ccccc1 (centres undefined)
inactive: SR leukemia 99.3% | RPMI-8226 leukemia 88.8% | OVCAR-8 ovarian 104% | OVCAR-5 ovarian 110% | OVCAR-4 ovarian 93.4% | SK-OV-3 ovarian 105% | IGROV1 ovarian 104% | OVCAR-3 ovarian 112% | HS 578T breast 115% | NCI/ADR-RES ovarian 106% | T-47D breast 92.8% | BT-549 breast 115% | MDA-MB-435 melanoma 102% | SW-620 colon 106% | MCF7 breast 80.6% | HCT-116 colon 109% | HCC-2998 colon 115% | KM12 colon 104%

CNC(=O)c1cc(Oc2ccc(NC(=O)c3[nH]c(SC)nc3-c3ccc(F)cc3)cc2)ccn1
inactive: SR leukemia 63.1% | RPMI-8226 leukemia 43.8% | OVCAR-8 ovarian 69.1% | OVCAR-5 ovarian 99.9% | OVCAR-4 ovarian 60.8% | SK-OV-3 ovarian 34.1% | IGROV1 ovarian 55% | OVCAR-3 ovarian 88.2% | HS 578T breast 75.7% | NCI/ADR-RES ovarian 67.4% | T-47D breast 37% | BT-549 breast 85.3% | MDA-MB-435 melanoma 21.2% | SW-620 colon 90.3% | MCF7 breast 66.4% | HCT-116 colon 62.9% | HCC-2998 colon 96.9% | KM12 colon 19.4%

Cc1cc(C)c2c(n1)sc1c(Nc3ccc(Cl)cc3Cl)ncnc12
active: SR leukemia 4.08% | OVCAR-8 ovarian 3.79%
inactive: RPMI-8226 leukemia 28.4% | OVCAR-5 ovarian 57.5% | OVCAR-4 ovarian 68% | SK-OV-3 ovarian 22.2% | IGROV1 ovarian 69.5% | OVCAR-3 ovarian 57.3% | HS 578T breast 90.7% | NCI/ADR-RES ovarian 17.9% | T-47D breast 36.8% | BT-549 breast 44% | MDA-MB-435 melanoma 36% | SW-620 colon 44.6% | MCF7 breast 19.8% | HCT-116 colon 24.9% | HCC-2998 colon 58.6% | KM12 colon 49.8%

CCOC(=O)c1sc2nc(-c3cc4ccccc4o3)cc(-c3ccc(Cl)cc3)c2c1N
inactive: SR leukemia 71.6% | RPMI-8226 leukemia 42.4% | OVCAR-8 ovarian 112% | OVCAR-5 ovarian 112% | OVCAR-4 ovarian 101% | SK-OV-3 ovarian 104% | IGROV1 ovarian 81.2% | OVCAR-3 ovarian 103% | HS 578T breast 91.9% | NCI/ADR-RES ovarian 112% | T-47D breast 103% | BT-549 breast 148% | MDA-MB-435 melanoma 222% | SW-620 colon 96.8% | MCF7 breast 110% | HCT-116 colon 105% | HCC-2998 colon 109% | KM12 colon 99.7%
